Results as given in PubChem BioAssay (NCI).
The panel holds about 79,000 compounds, 15% with a hit somewhere; the sample as a whole holds those more often. Calls of active or inactive are those of the source. Rule as the data show it: active = growth inhibition above about 70%; inactive = the rest.

Columns and labels:
[1] = NCI Yeast Anticancer Drug Screen. Data for the rad50 strain (AID 155);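 also: 0% = growth of vehicle-only cultures of the same strain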; settings: S. cerevisiae rad50 strain growth inhibition; at 50.0 µM; active compounds read high
Summary of the method: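 Compounds were tested on a yeast strain with an engineered DNA damage repair alteration; the reported value is growth inhibition normalised to vehicle treatment.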

[2] = NCI Yeast Anticancer Drug Screen. Data for the mec2-1 strain (AID 157); settings: S. cerevisiae mec2-1 strain, at 50.0 µM, active compounds read high
Summary of the method: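 Test agents were screened against the mec2-1 yeast strain, with defined DNA repair or cell cycle alteration. Growth was scored as inhibition against vehicle-only controls.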

[3] = NCI Yeast Anticancer Drug Screen. Data for the sgs1 mgt1 strain (AID 161);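 also: 0% = growth of cultures given vehicle only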; settings: S. cerevisiae sgs1 mgt1 strain, at 50.0 µM, active compounds read high
Summary of the method: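 Read-out: growth inhibition vs vehicle controls. Cells: mutant yeast strain deficient in DNA damage repair.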

[4] = NCI Yeast Anticancer Drug Screen. Data for the cln2 rad14 strain (AID 165);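 also: 0% = growth equal to vehicle treated cultures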; settings: S. cerevisiae cln2 rad14 strain, at 50.0 µM, active compounds read high
Summary of the method: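 Growth of compound-exposed yeast (cln2 rad14 genotype) measured and expressed as inhibition relative to vehicle.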

[5] = NCI Yeast Anticancer Drug Screen. Data for the bub3 strain (AID 167); settings: S. cerevisiae bub3 mutant strain, at 50.0 µM, active compounds read high
Summary of the method: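 Growth of a checkpoint-deficient yeast mutant is measured after compound exposure. Values represent inhibition relative to vehicle.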

[6] = NCI Yeast Anticancer Drug Screen. Data for the mlh1 rad18 strain (AID 175); settings: S. cerevisiae mlh1 rad18 strain growth inhibition; at 50.0 µM; active compounds read high
Summary of the method: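 In this whole-cell yeast screen, a strain with altered DNA damage repair is challenged with compound, and its growth is measured against matched vehicle-treated controls.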

Measured: growth inhibition

COc1ccc(-c2nnc(N)o2)cc1OC
inactive: [1] -34% | [2] -10.3% | [3] -16.1% | [4] 6.35% | [5] -13.9% | [6] -24.9%

Nc1cccc(/C=C/c2ccc([N+](=O)[O-])cc2)c1
inactive: [1] -2.3% | [2] 24.6% | [3] 54.7% | [4] -12.4% | [5] 30% | [6] 39.5%

Cc1cc(C)[n+](C)c(/C=C/c2cccc([N+](=O)[O-])c2)n1
inactive: [1] 6.55% | [2] -6.95% | [3] 4.85% | [4] 16.4% | [5] 3.4% | [6] 11.1%

CC(=O)OC(C)c1cc2c(s1)C(=O)c1scc(C(C)OC(C)=O)c1C2=O (stereo unspecified)
active: [1] 90.8% | [2] 93.4% | [3] 92.5% | [4] 91.9% | [5] 91.7% | [6] 91.3%

CON(C)c1nc(N(C)OC)nc(N(C)OC)n1
inactive: [1] -8.05% | [2] -48.2% | [3] -28.8% | [4] 7.85% | [5] -22.9% | [6] -12.5%

Nc1nc(=O)[nH]c2n[nH]nc12
inactive: [1] -18.2% | [2] -7.15% | [3] 6.7% | [4] -3.15% | [5] -2.35% | [6] 0.2%

CC1=C(C(=O)NCc2ccccc2)C(c2ccc([N+](=O)[O-])cc2)C(C(=O)NCc2ccccc2)=C(C)N1
inactive: [1] -10.6% | [2] -15.2% | [3] 1.5% | [4] 4.4% | [5] -4.8% | [6] -23.8%

OC1OC(CCl)C(Cl)C(O)C1O (stereo unspecified)
inactive: [1] 0.55% | [2] -2.95% | [3] 9.9% | [4] -11% | [5] -18.9% | [6] -16.6%

CCN(CC)c1ccc(NC(=S)Nc2ccc(N(CC)CC)cc2)cc1
inactive: [1] 23.3% | [2] -0.5% | [3] 4.95% | [4] -66% | [5] 22.2% | [6] -22.9%

N#Cc1c(-c2ccccc2)ssc1=S
inactive: [1] 31.4% | [2] 25.1% | [3] 50.4% | [4] -20.8% | [5] 11.8% | [6] 12.6%

CC1=CCC(=O)O1
inactive: [1] 2.15% | [2] 8.2% | [3] -1.7% | [4] 12.2% | [5] -7.75% | [6] 15.3%

COc1cc(/C=C/C(=O)NCCc2c[nH]c3ccc(O)cc23)ccc1O
inactive: [1] -9.25% | [2] -0.75% | [3] 9.3% | [4] 11.8% | [5] 3.15% | [6] 6.75%

CC(=O)OCCOC(=O)Nc1ccccc1
inactive: [1] 0.05% | [2] -14.5% | [3] -13.9% | [4] -22.2% | [5] -2.55% | [6] -4.85%

CSc1ccc(NC(=O)CCc2ccccc2)cc1
inactive: [1] 7.7% | [2] 6.45% | [3] 13.2% | [4] -4% | [5] 41.5% | [6] 24.1%

NC(=O)c1cc(OCc2ccccc2)nc2nc(Cl)nc(N)c12
inactive: [1] -5.05% | [2] 14.6% | [3] 3.35% | [4] -15.8% | [5] -0.8% | [6] 5.05%

Cc1cccc(C)c1NC(=O)C1C(=O)N(c2c(C)cccc2C)C(=O)/C1=N\NC(N)=S (stereo unspecified)
inactive: [1] -15.2% | [2] -24.4% | [3] -37.4% | [4] -9.5% | [5] -31.1% | [6] -34.9%

COc1cccc(C(=O)O)c1O
inactive: [1] -16.9% | [2] -11.8% | [3] -15.3% | [4] -8.8% | [5] -19.9% | [6] -7.7%

c1cc2c([nH]1)CCCC2
inactive: [1] 12.5% | [2] 14.3% | [3] 2.45% | [4] 21.1% | [5] 23.6% | [6] 13.9%

NC(=O)NC(=S)NC(=O)c1ccccc1
inactive: [1] -2.95% | [2] 0.95% | [3] -2.95% | [4] -33.5% | [5] -28.8% | [6] -7%

Nc1ccccc1CCO
inactive: [1] 14.5% | [2] -6.75% | [3] 30.9% | [4] 13.2% | [5] -5.8% | [6] 19.5%

CCOCCC(=N)OCC
inactive: [1] 11.2% | [2] -4.7% | [3] 7.9% | [4] 9.45% | [5] 4.2% | [6] 13.6%

CCN(CC)CCC(CN(C)C)C(C)O (stereo unspecified)
inactive: [1] -4.05% | [2] 4.05% | [3] 13.1% | [4] -17.4% | [5] -1.4% | [6] 8.75%

CCOC(=O)/C=C1\NCCc2ccccc21
inactive: [1] -6.85% | [2] 1.45% | [3] 8.5% | [4] 24% | [5] 4.8% | [6] 4.55%

Oc1c(Cl)cc(N=Cc2ccc(N(CCCCl)CCCCl)cc2Cl)cc1Cl
active: [1] 84.6% | [3] 93.7% | [4] 75.2% | [6] 84%
inactive: [2] 41% | [5] 54.7%

CC(N=C(N)N)C(=O)O (stereo unspecified)
inactive: [1] -11.9% | [2] 9.1% | [3] 0.15% | [4] -12.5% | [5] 5.3% | [6] 14%

COc1ccc(N)cc1CO
inactive: [1] 8.85% | [2] -9.85% | [3] -15.3% | [4] -17.1% | [5] -12.3% | [6] 12.7%

NC(N)=NCC1CCCCCCN1 (stereo unspecified)
inactive: [1] -9.2% | [2] -20.7% | [3] -21.1% | [4] 18.6% | [5] -12.6% | [6] 12.9%

O=S(=O)(CC1=NC2C=CC=CC2N=C1)NCc1ccccc1 (stereo unspecified)
inactive: [1] 7.3% | [2] -18.9% | [3] 12.8% | [4] 30.3% | [5] 25.6% | [6] -11.8%

CCCCCCc1cn([C@H]2C[C@H](O)[C@@H](CO)O2)c(=O)[nH]c1=O
inactive: [1] -5.6% | [2] -5.4% | [3] 7.2% | [4] -12.8% | [5] 3% | [6] 9.15%

COc1ccc(S(=O)(=O)O)cc1NS(=O)(=O)c1ccc(C)cc1
inactive: [1] -1.05% | [2] 18.9% | [3] 15.9% | [4] -12.2% | [5] 0.05% | [6] -2.1%

CC(C)c1ccc(/C=C2/C=C(c3ccc4ccccc4c3)OC2=O)cc1
inactive: [1] -9.25% | [2] -1.7% | [3] -31.8% | [4] -3.75% | [5] -17.8% | [6] -18.9%

CC(C)=NN/C=N/S(=O)(=O)c1ccc(C)cc1
inactive: [1] 15.2% | [2] 6.05% | [3] 10.4% | [4] 25% | [5] 2.1% | [6] 4.65%

C(#Cc1ccccc1)/C=C/C(=C\c1ccccc1)c1ccccc1
inactive: [1] 6.6% | [2] 4.9% | [3] -4.9% | [4] 11.8% | [5] 20.8% | [6] 33.5%

Cc1ccc(Br)c([N+](=O)[O-])c1
inactive: [1] 5.1% | [2] -4.75% | [3] 2.1% | [4] 5.85% | [5] -0.2% | [6] 1.75%

O=C1CCC(=O)N1Cc1ccccc1N=[N+]([O-])c1ccccc1CN1C(=O)CCC1=O
inactive: [1] -37.2% | [2] -14.7% | [3] 1.75% | [4] -0.55% | [5] -19.5% | [6] -15.9%

N/N=C(/Cc1nc2ccc(C(=O)c3ccccc3)cc2[nH]c1=O)C(=O)Nc1ccc([N+](=O)[O-])cc1[N+](=O)[O-]
inactive: [1] 23.4% | [2] 13.2% | [3] -3.6% | [4] -47.8% | [5] 5.2% | [6] 15.6%

CSCCOC(=O)C1C2CCC(O2)C1C(=O)O (stereo unspecified)
inactive: [1] 11.1% | [2] 10.6% | [3] 1.55% | [4] 9.25% | [5] -0.6% | [6] 17.6%

O=C(OCOC(=O)c1ccccc1)c1ccccc1
inactive: [1] -23.1% | [2] -5.95% | [3] -8.6% | [4] -18.5% | [5] -4.7% | [6] -6.55%

O=C(Nc1ccc(Br)cc1)c1cc(Cl)cc(Cl)c1Br
inactive: [1] -23.4% | [2] 17.9% | [3] -16.8% | [4] -11.6% | [5] 2.85% | [6] 27.7%

Cc1sc2nc(N(C)C)oc(=O)c2c1C
inactive: [1] 28.8% | [2] 51% | [3] 33.6% | [4] 1.5% | [5] 64.4% | [6] 50.5%

Cc1ccc(C(=O)NC(N)=O)cc1
inactive: [1] 12.4% | [2] -6.25% | [3] -17.8% | [4] -51.4% | [5] -13.1% | [6] -18.6%
